Screening data as filed in PubChem BioAssay.
Only a selection was taken, and hits are over-represented in it overall.
HTT promoter inh: Primary qHTS for Identification of Small Molecule Inhibitors of Huntingtin Promoter Activity. Potency, µM (series often up to 57.5 µM), for inactives: at the highest dose activity change, negative = inhibition, actives largely listed as inhibitors. 48,000 tested, 0.93% active. HEK293 HTT promoter firefly luciferase reporter, 24 h; note: potency is the fitted concentration of half-maximal effect; nearly all actives have a fitted effect of over 50% in size
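Firefly luciferase readout (Dual-Glo, 10 min RT) after 24 h, 37 °C compound exposure (final up to 57.5 uM) of HEK293 reporter cells cultured 24 h beforehand; PTC124 at 50 uM final as control inhibitor; activity scaled vehicle 0%, zero RLU -100%.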
GALK inhibitor: qHTS Assay for Inhibitors of Human Galactokinase (GALK): NCGC Sytravon Library Screen; P51570; recombinant GALK, Kinase-Glo ATP luminescence, 1 h; Potency, µM (top dose mostly 57.5 µM), for the others: at the highest dose activity, negative = inhibition, actives largely listed as inhibitors; 44,000 tested, under 10 active;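 note: plate controls were full GALK reaction for no effect and reaction lacking GALK for full effect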
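5 nM GALK with 35 µM ATP and 100 µM galactose in HEPES pH 8.0, MgCl2, NaCl, DTT, BSA; 1 h RT reaction, remaining ATP detected by Kinase-Glo Plus luminescence after 10 min; qHTS concentration series.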
B2AR arrestin ag: qHTS assay of beta-arrestin-biased ligands of beta2-adrenergic receptor: NCGC Sytravon Library Screen; AID 1347077, 2019; 44,000 tested, under 10 active; Potency, µM (series often up to 46.1 µM), hits mostly activators; HTLA Tango cells, beta-arrestin recruitment, luciferase luminescence, 18 h;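 note: potency is the fitted concentration of half-maximal effect; 0% = DMSO and full agonism = EC100 isoproterenol or metaproterenol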
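Tango cells (recombinant beta2-AR, beta-arrestin, tTA-driven luciferase), 1500/well in DMEM 1% FBS, treated 18 h at 37 °C with compounds up to 46 µM; luciferin mix added, luminescence read after 15 min; %activity curves fitted and curve-classed.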
TSG101-PTAP inh: qHTS Validation Assay for Inhibitors of HIV-1 Budding by Blocking the Interaction of PTAP/TSG101: Sytravon Library Screen | Potency, µM (series often up to 115 µM), hits mostly inhibitors | Fluorescence polarization, FITC-PTAP peptide/Tsg101, 20 min | 44,000 tested, under 10 active; note: potency is the fitted concentration of half-maximal effect; 0% is about no effect
Target sequence (Q99816 whole entry, looked up): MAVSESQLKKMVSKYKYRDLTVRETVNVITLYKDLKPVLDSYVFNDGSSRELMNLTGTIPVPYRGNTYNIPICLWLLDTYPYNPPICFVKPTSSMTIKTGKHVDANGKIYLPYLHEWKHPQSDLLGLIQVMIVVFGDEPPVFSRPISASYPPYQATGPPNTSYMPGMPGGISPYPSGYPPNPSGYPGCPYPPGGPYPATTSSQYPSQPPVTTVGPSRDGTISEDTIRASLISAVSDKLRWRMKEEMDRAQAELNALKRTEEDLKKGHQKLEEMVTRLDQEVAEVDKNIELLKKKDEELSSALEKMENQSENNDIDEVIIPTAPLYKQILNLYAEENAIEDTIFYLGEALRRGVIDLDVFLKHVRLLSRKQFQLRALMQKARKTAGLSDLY
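Compounds pinned into 10 uM Tsg101 binding domain, then 50 nM FITC-PTAP peptide added in pH 7.5 HEPES buffer; FP read after 20 min, room temperature. Total S+P intensity flags fluorescent compounds; active cut-off <25 µM, efficacy <60%.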
NTMT1 inh: Primary qHTS for Inhibitors of N-terminal methyltransferase 1 (NTMT1): MTaseGlo Assay; Potency, µM (doses to about 114 µM), inactives show top-dose activity change, negative = inhibition, hits mostly inhibitors; NTMT1 MTase-Glo SAH luminescence, purified enzyme; 59,000 tested, 2.5% active; AID 1645870, 2021; N-terminal Xaa-Pro-Lys N-methyltransferase 1 (Homo sapiens), Q9BV86;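 note: potency is the fitted concentration of half-maximal effect; plate controls were DMSO vehicle for no effect and no enzyme for full effect; nearly all actives have a fitted effect of over 65% in size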
Target sequence (Q9BV86 whole entry, looked up): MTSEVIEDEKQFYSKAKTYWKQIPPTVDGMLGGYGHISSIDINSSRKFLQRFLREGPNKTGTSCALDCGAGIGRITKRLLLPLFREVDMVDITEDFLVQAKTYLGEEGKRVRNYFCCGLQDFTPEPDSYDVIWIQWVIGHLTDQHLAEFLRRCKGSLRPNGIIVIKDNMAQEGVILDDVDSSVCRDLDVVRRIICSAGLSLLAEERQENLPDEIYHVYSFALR
HTT-AS promoter: Primary qHTS for Identification of Small Molecule Activators of Huntingtin-Antisense Promoter Activity | HEK293 HTT-AS promoter firefly luciferase reporter, 24 h; response scale: percent change from vehicle, -100% = no light | Potency, µM (titrated, usually from 57.5 µM), without a hit: at the highest dose activity change, positive = activation, actives largely listed as activators | 48,000 tested, 0.24% active | AID 1508624, 2021; note: potency is the fitted concentration of half-maximal effect; nearly all actives have a fitted effect of over 55% in size
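Firefly luciferase readout (Dual-Glo, 10 min RT) after 24 h, 37 °C compound exposure (final up to 57.5 uM) of HEK293 reporter cells cultured 24 h beforehand; PTC124 at 50 uM final as control inhibitor; activity scaled vehicle 0%, zero RLU -100%.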
Sfp qHTS opt: qHTS Assay for Inhibitos of Bacillus subtilis Sfp phosphopantetheinyl transferase (PPTase): Chemistry Optimization Followup; purified Sfp PPTase enzyme activity, qHTS; Potency, µM (top dose mostly 114 µM), for the others: top-dose activity change, negative = inhibition, usual class: inhibitors; shares compounds with NTMT1 inh; 230 tested, 78% active
Bsub HM489 growth: qHTS for Inhibitos of Bacillus subtilis Sfp phosphopantetheinyl transferase (PPTase): Chemistry Optimization Followup in B. Subtilis HM489. shares compounds with NTMT1 inh. B. subtilis HM489 (acpS-) growth, BacTiter-Glo, 5 h. Potency, µM (doses to about 114 µM), without a hit: at the highest dose activity change, negative = inhibition, hits mostly inhibitors. 220 tested, 50% active. AID 540353, 2011
Sfp gel opt: Gel-Based Assay for Inhibitos of Bacillus subtilis Sfp phosphopantetheinyl transferase (PPTase): Chemistry Optimization Followup; shares compounds with NTMT1 inh; purified Sfp PPTase, gel-based product detection; Potency, µM (titrated, usually from 250 µM), without a hit: at the highest dose activity change, negative = inhibition, usual class: inhibitors; 220 tested, 54% active
Sfp SAR2: qHTS Assay for Inhibitors of Bacillus subtilis Sfp phosphopantetheinyl transferase (PPTase): SAR Round 2; shares compounds with NTMT1 inh; purified Sfp enzyme, PPTase activity, qHTS; Potency, µM (doses to about 57.1 µM), without a hit: at the top dose activity change, negative = inhibition, hits mostly inhibitors; 230 tested, 87% active; AID 602370, 2012
hGST A1-1 inh: qHTS Assay for Inhibitors of Bacillus subtilis Sfp phosphopantetheinyl transferase (PPTase): SAR in hGST A1-1. shares compounds with NTMT1 inh. hGST A1-1 enzyme activity counter-screen, qHTS. Potency, µM (series often up to 114 µM), for the others: top-dose activity change, negative = inhibition, usual class: inhibitors. 55 tested, under 10 active
HSD17B4 inh: Extended Characterization of HPGD Inhibitors: Counterscreen Against HSD17b4; Potency, µM (highest dose often 57.1 µM), for the others: top-dose activity change, negative = inhibition, hits mostly inhibitors; shares compounds with NTMT1 inh; 230 tested, 10% active; AID 743187, 2013; purified HSD17B4, estradiol/NAD+, NADH fluorescence
ALDH1A1 counter: Extended Characterization of HPGD Inhibitors: Counterscreen Against ALDH1A1; AID 743195, 2013; 230 tested, 93% active; Potency, µM (doses to about 57.1 µM), for the others: at the top dose activity change, negative = inhibition, hits mostly inhibitors; recombinant ALDH1A1, NADH fluorescence, propionaldehyde/NAD+; shares compounds with NTMT1 inh
NNMT inh: Counterscreen qHTS for Inhibitors of N-terminal methyltransferase 1 (NTMT1): NNMT MTaseGlo assay. shares compounds with NTMT1 inh. NNMT MTase-Glo luminescence, SAH detection. Potency, µM (titrated, usually from 57.1 µM), for the others: at the top dose activity, negative = inhibition, usual class: inhibitors. 120 tested, 10% active
Numbers without * were called inactive; i = inactive; ? = inconclusive; / = no result shown; [ ] = dose if it differs, or a comment. Calls come from the whole dose curve; as a rule, active = well fitted curve in the direction sought with a large enough effect; inconclusive = small, poorly fitted or top-dose-only effect, or another doubt; inactive = no such curve, though single readings can be large; an effect the other way counts as inactive or inconclusive.

SMILES	HTT promoter inh	GALK inhibitor	B2AR arrestin ag	TSG101-PTAP inh	NTMT1 inh	HTT-AS promoter	Sfp SAR2	HSD17B4 inh	ALDH1A1 counter	others
CC(C)=CCC[C@](C)(O)[C@H]1CC[C@]2(C)[C@@H]1[C@H](O)CC1[C@@]3(C)CC[C@H](O)C(C)(C)C3[C@@H](O[C@@H]3O[C@H](CO)[C@@H](O)[C@H](O)[C@H]3O[C@@H]3OC[C@@H](O)[C@H](O)[C@H]3O)C[C@]12C (stereo not given in full)	/	/	/	/	12%[12.6 µM]	/	/	/	/
NCC(CNc1nc(Nc2cccc(NC(=O)N3CCCC3)c2)ncc1I)C(=O)c1cccs1 (stereo not given)	/	/	/	/	?	/	/	/	/	NNMT inh=?
CN(C)c1cccc(NS(=O)(=O)c2ccc(NC(=O)Cc3ccc(Cl)c(Cl)c3)cc2)c1	/	/	/	/	12%[57.5 µM]	/	/	/	/
COc1cc2c(Nc3cc(F)c(Cl)c(Cl)c3)ncnc2cc1OCC1CCCN(C)CCC1	/	/	/	/	35µM*	/	/	/	/	NNMT inh=?
c1cncc(CNc2ncnc3ccc(-c4ccoc4)cc23)c1	/	/	/	/	-9%	/	/	/	/
Cc1csc(CNc2ncnc3ccc(-c4ccc5c(c4)OCO5)cc23)c1	/	/	/	/	2%[57.5 µM]	/	/	/	/
CCN1CCN(Cc2ccc(Nc3ncc(F)c(-c4cc(F)c5nc(C)n(C(C)C)c5c4)n3)nc2)CC1	/	/	/	/	10µM*	/	/	/	/	NNMT inh=?
Cc1ccc(-c2csc(NC(=O)c3ccccc3NS(=O)(=O)c3ccc(C)cc3)n2)cc1	/	/	/	/	10%	/	/	/	/
Cc1cc(C)nc(NC(=S)N2CCN(c3cc(Cl)c(Cl)c(Cl)c3)CC2)c1	/	/	/	/	?	/	0.36µM*	-8%	6.1µM*	Sfp qHTS opt=1.5µM*;Bsub HM489 growth=8%;Sfp gel opt=10µM*
Cc1cc(C)nc(NC(=S)N2CCN(c3nccc(C(F)(F)F)n3)CC2)c1	/	/	/	/	?	/	1.1µM*	?	17µM*	Sfp qHTS opt=2.1µM*;Bsub HM489 growth=?;Sfp gel opt=3.2µM*
Cc1cc(C)nc(NC(=S)N2CCN(c3cc(F)cc(F)c3)CC2)c1	/	/	/	/	/	/	1.3µM*	/	/	Sfp qHTS opt=6.6µM*;Bsub HM489 growth=37µM*;Sfp gel opt=10µM*
CN(C)CC1CCOC1(c1ccccc1)c1ccccc1 (stereo not given)	/	/	/	/	5%[12.6 µM]	/	/	/	/
C=C[C@]1(C)C[C@H](O)[C@@H]2[C@H](OC(=O)[C@@H]2C)C1/C(C)=C/O[C@@H]1O[C@H](CO)[C@@H](O)[C@H](O)[C@H]1O (stereo not given in full)	/	/	/	/	8%[29.8 µM]	/	/	/	/
CC(=O)Nc1ccc(NC(=O)C2CCN(c3cnccn3)CC2)cc1	-4%	?	i	i	?	-10%	/	/	/
CSC(Cc1ccc(Cl)cc1)C(=O)Nc1ccc(Cl)cc1C(=O)O (stereo not given)	/	/	/	/	17%	/	31%	?	24µM*	hGST A1-1 inh=?
COc1cc(N2CCC(N3CCN(C)CC3)CC2)ccc1Nc1ncc(Cl)c(Nc2ccccc2P(C)(C)=O)n1	/	/	/	/	0%	/	/	/	/
C/C=C(/C)C(=O)OC1C=C2C3C(C)C(C)C(OC(=O)C(C)C(C)O)CC3(C)CCC2(C)C2(C)CC(OC(C)=O)C3C(C)(C)C(O)C(=O)CC3(C)C12 (stereo not given)	/	/	/	/	15%[12.6 µM]	/	/	/	/
Cc1cc(C)nc(NC(=S)N2CCN(c3ccsc3)CC2)c1	/	/	/	/	/	/	8.1µM*	?	22µM*	Sfp qHTS opt=5.9µM*;Bsub HM489 growth=?;Sfp gel opt=-77%
CC(Cc1ccccc1)C(=O)Nc1ccc(Cl)cc1C(=O)O (stereo not given)	/	/	/	/	18%	/	-20%	24µM*	24µM*	hGST A1-1 inh=?
Cn1sc(=O)n(Cc2ccccc2)c1=O	/	/	/	/	7.9µM*	/	/	/	/	NNMT inh=1.6µM*
Cc1cc(C)nc(NC(=S)N2CCN(c3cc(C#N)cc(C#N)c3)CC2)c1	/	/	/	/	?	/	0.65µM*	-13%	17µM*	Sfp qHTS opt=2.4µM*;Bsub HM489 growth=93%;Sfp gel opt=-73%
